Records with an inconclusive call do not appear. Calls of active or inactive are those of the source. Unless noted, calls follow the shape of the dose curve; as a rule, active = well fitted curve in the direction sought with a large enough effect; inconclusive = small, poorly fitted or top-dose-only effect, or another doubt; inactive = no such curve, though single readings can be large; an effect the other way counts as inactive or inconclusive.
Tests used:
[1] = Confirmation and Secondary Assay for Modulators of Hemoglobin Beta Chain Splicing at IVS2 654 locus (AID 910)
How it was run: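 HeLa cells stably carrying EGFP interrupted by mutant beta-globin IVS2-654 intron (CMV-driven) were treated with compound for 2 days at 37C; corrected splicing was scored as total peak GFP intensity per well (488 nm excitation, 500-520 nm emission).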

[2] = Confirmation and Secondary Assay for Modulators of Hemoglobin Beta Chain Splicing at IVS2 705 locus (AID 930);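 also: HeLa cells stably expressing the EGFP-705 splicing reporter; GFP fluorescence per well restored by corrected splicing of the IVS2-705 intron in EGFP; series mostly up to about 46 µM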
How it was run: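 HeLa cells stably carrying EGFP interrupted by mutant beta-globin intron 2 (IVS2-705) treated 2 days at 37C with compound; 500 nM antisense PNA as control. Correct splicing read as total peak GFP intensity per well by laser-scanning cytometry.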

[3] = MultiTox-Fluor Cytotoxicity Assay - LYMP1-001 - Dead Cells (AID 946);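 also: cells exposed to compound for 16 h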
How it was run: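 Seed 2500 LYMP1-001 cells/well, incubate 5 hr at 37 C; add compound, 16 hr at 37 C; add MultiTox-Fluor reagent, 60 min RT; read dead-cell fluorescence Ex/Em=485/520. Normalize to DMSO and 15 uM tetraoctylammonium bromide.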

[4] = MultiTox-Fluor Cytotoxicity Assay - LYMP1-001 - Live Cells (AID 947)
[5] = Cell Viability - LYMP1-002 - Assay at 16 hr (AID 948)
How it was run: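 LYMP1-002 human lymphoblastoid cells, 2500/well, were treated with compounds for 16 hr at 37 C in complete medium. Viability was read as intracellular ATP by CellTiter-Glo luminescence, and AC50 was derived from a Hill fit to concentration-response data.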

[6] = MultiTox-Fluor Cytotoxicity Assay - LYMP1-002 - Dead Cells (AID 960);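 also: cells exposed to compound for 16 h at 37 °C; nearly all actives have a fitted effect of over 60% in size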
How it was run: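 Concentration-dependent increases in membrane-leaked protease activity are quantified in LYMP1-002 cells after 16 hr treatment; values are normalized against DMSO and tetraoctylammonium bromide (15 uM) controls and AC50 derived by Hill modeling.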

[7] = MultiTox-Fluor Cytotoxicity Assay - LYMP1-003 - Live Cells (AID 962);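 also: cells exposed to compound for 16 hours at 37 °C; cytotoxic hits lower the live-cell protease signal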
How it was run: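 Human lymphoblastoid line LYMP1-003 in complete culture medium, treated 16 hr with titrated compounds. Viable cells quantified via cell-permeant GF-AFC substrate fluorescence; AC50 derived by Hill fitting.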

[8] = Cell Viability - LYMP1-003 - Assay at 24 hr (AID 963)
How it was run: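 The lymphoblastoid line was treated with titrated compounds for 24 hours, and viable cell number estimated from luciferase-based ATP luminescence.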

[9] = Cell Viability - LYMP1-003 - Assay at 40 hr (AID 964); also: series mostly up to about 92 µM; nearly all actives have a fitted effect of over 60% in size
How it was run: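 Acute toxicity is scored as a concentration-dependent loss of intracellular ATP in LYMP1-003 cells (2500/well, complete medium) after 40 hr at 37 C, measured by CellTiter-Glo luminescence; AC50 values derive from standard Hill modelling.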

[10] = Cell Viability - LYMP2-003 (AID 965);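 also: cells exposed to compounds for 24 h before reading; nearly all actives have a fitted effect of over 50% in size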
How it was run: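 Human lymphoblastoid LYMP2-003 cells, 2500/well, exposed to compounds for 24 h at 37 C in complete medium. Viability read as intracellular ATP by CellTiter-Glo luminescence; AC50 from Hill-equation fits of qHTS concentration-response data.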

[11] = Cell Viability - LYMP2-004 (AID 966); also: nearly all actives have a fitted effect of over 65% in size
How it was run: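 Viable-cell number estimated from ATP luminescence (CellTiter-Glo) in 2500 human lymphoblastoid cells/well after 24 hr at 37 C with compound. AC50 fitted to the standard Hill equation.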

[12] = Cell Viability - LYMP2-005 (AID 967); also: series mostly up to about 92 µM
How it was run: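 Human lymphoblastoid LYMP2-005 cells, 2,500 per well in complete medium, rested 5 h at 37C then compound-treated 24 h at 37C. Intracellular ATP read by CellTiter-Glo luminescence after 30 min at room temperature; AC50 from Hill-equation fits of concentration-response data.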

[13] = Cell Viability - LYMP2-009 (AID 968); also: series mostly up to about 92 µM; nearly all actives have a fitted effect of over 55% in size
[14] = Cell Viability - LYMP2-011 (AID 969); also: nearly all actives have a fitted effect of over 60% in size
How it was run: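 Cells seeded at 2500 per well rest 5 hr before compound addition, then incubate 24 hr at 37 C. CellTiter-Glo reagent is added for 30 min at room temperature before luminescence detection.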

[15] = Cell Viability - LYMP2-013 (AID 970); also: series mostly up to about 92 µM; nearly all actives have a fitted effect of over 55% in size
How it was run: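 In complete culture medium, human lymphoblastoid cells were dosed for 24 hr at 37 C, with tetraoctylammonium bromide (6.4pM to 92 uM) as positive control. Viability reflects luciferase-based ATP signal; AC50 derived from concentration-response curves.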

[16] = biological target: Pyruvate kinase (Leishmania mexicana) (UniProt Q27686); assay: qHTS Validation Assay for Inhibitors of Leishmania Mexicana Pyruvate Kinase (AID 945)
How it was run: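 Eight-point qHTS titrations in triplicate, data normalized to DMSO neutral control. Reaction: 0.2 nM LmPYK E451W mutant, 0.5 mM PEP, 0.1 mM ADP, 7 mM MgCl2, pH 7.2, one hour at room temperature; luminescent ATP detection.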

[17] = biological target: Pyruvate kinase PKM (Homo sapiens) (UniProt P14618); assay: qHTS Assay for Activators of Human Muscle Pyruvate Kinase (AID 954; active = well fitted curve in the direction sought with a large enough effect, not every such curve was filed as active)
How it was run: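 PKM2, human, >95% pure, 0.1 nM; PEP 0.5 mM (Km), ADP 0.1 mM; 50 mM imidazole pH 7.2, 50 mM KCl, 0.01% Tween 20, 0.05% BSA; 1 h RT; luciferase luminescence readout.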

Measured: Potency

Chain of Pyruvate kinase PKM (Homo sapiens) (P14618 whole entry, looked up): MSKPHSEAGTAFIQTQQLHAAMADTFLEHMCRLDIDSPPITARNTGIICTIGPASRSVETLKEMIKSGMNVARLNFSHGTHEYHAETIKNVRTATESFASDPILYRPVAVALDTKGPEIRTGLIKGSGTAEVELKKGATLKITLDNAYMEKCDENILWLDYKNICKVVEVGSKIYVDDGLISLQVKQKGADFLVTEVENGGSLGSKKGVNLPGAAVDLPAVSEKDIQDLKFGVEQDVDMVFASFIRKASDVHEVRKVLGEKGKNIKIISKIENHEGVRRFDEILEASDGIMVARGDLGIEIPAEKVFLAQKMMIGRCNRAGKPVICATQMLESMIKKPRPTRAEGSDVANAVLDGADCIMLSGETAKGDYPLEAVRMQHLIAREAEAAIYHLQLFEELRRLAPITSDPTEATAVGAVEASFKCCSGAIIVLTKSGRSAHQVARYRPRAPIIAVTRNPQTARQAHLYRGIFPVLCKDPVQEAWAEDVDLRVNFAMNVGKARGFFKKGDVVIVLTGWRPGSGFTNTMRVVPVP
Chain of Pyruvate kinase (Leishmania mexicana) (Q27686 2-499 E452W): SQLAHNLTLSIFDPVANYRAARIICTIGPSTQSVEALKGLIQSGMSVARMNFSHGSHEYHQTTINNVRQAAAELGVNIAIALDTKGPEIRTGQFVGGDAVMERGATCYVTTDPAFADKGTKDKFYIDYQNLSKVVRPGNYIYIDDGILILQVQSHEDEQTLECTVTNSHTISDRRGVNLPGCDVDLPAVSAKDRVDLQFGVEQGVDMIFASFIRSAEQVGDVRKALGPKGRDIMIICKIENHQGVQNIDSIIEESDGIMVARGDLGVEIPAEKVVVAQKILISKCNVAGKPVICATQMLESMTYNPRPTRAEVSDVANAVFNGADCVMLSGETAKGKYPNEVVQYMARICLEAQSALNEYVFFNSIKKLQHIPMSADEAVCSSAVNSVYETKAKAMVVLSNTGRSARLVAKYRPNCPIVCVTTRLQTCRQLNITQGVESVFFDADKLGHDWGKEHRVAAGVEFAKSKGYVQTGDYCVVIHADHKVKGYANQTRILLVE

NC(N)=O
not listed: [16] | [17]
inactive: all other assays above

c1ccc2ccccc2c1
not listed: [1] | [2] | [16] | [17]
inactive: all other assays above

O=C(O)CCC(=O)c1ccc(-c2ccccc2)cc1
inactive: [1] | [2]

CC(=O)Nc1ccc(OC(=O)c2ccccc2O)cc1
inactive: [1] | [2]

OC[C@H]1O[C@@H]2O[C@H]3[C@H](O)[C@@H](O)[C@@H](O[C@H]4[C@H](O)[C@@H](O)[C@@H](O[C@H]5[C@H](O)[C@@H](O)[C@@H](O[C@H]6[C@H](O)[C@@H](O)[C@@H](O[C@H]7[C@H](O)[C@@H](O)[C@@H](O[C@H]1[C@H](O)[C@H]2O)O[C@@H]7CO)O[C@@H]6CO)O[C@@H]5CO)O[C@@H]4CO)O[C@@H]3CO
not listed: [1] | [2] | [16] | [17]
inactive: all other assays above

O=C(CCCCCCCCCCCCC1CCCC1)Nc1ccc(S(=O)(=O)c2ccc(NC(=O)CCCCCCCCCCCCC3CCCC3)cc2)cc1
inactive: [1] | [2]

CC1CCC(NC(=O)N(CCCl)N=O)CC1 (stereo unspecified)
inactive: [1] | [2]

CC1CCCC(C)N1NC(=O)c1ccc(Cl)c(S(N)(=O)=O)c1 (stereo unspecified)
inactive: [1] | [2]

CC(=O)N=c1sc(S(N)(=O)=O)nn1C
inactive: [1] | [2]

Nc1nccs1
not listed: [16] | [17]
inactive: all other assays above

CN1CCc2c(c3ccccc3n2Cc2ccccc2)C1
inactive: [1] | [2]

O=C(O)[C@H]1C(=CCO)O[C@H]2CC(=O)N12
inactive: [1] | [2]

C[C@@](Cc1ccc(O)c(O)c1)(NN)C(=O)O
inactive: [16] | [17]

N#Cc1ccc2c(c1)N(CCCN1CCC(O)CC1)c1ccccc1S2
inactive: [1] | [2]

CC(C)c1nc(N(C)S(C)(=O)=O)nc(-c2ccc(F)cc2)c1/C=C/C(O)CC(O)CC(=O)O (stereo unspecified)
inactive: [1] | [2]

CC(=O)Oc1cccc(C(=O)O)c1OC(C)=O
inactive: [1] | [2]

C=CC(C)(O)CC/C=C(\C)CCC=C(C)C (stereo unspecified)
inactive: [1] | [2]

CCOC(=O)C1=C(COCCN)NC(C)=C(C(=O)OC)C1c1ccccc1Cl (stereo unspecified)
inactive: [1] | [2]

NCC(O)CC(=O)O (stereo unspecified)
inactive: [1] | [2]

Nc1ncnc2c1ncn2[C@H]1CC[C@@H](CO)O1
not listed: [16] | [17]
inactive: all other assays above

O=C1c2ccccc2C(=O)c2c1ccc(O)c2O
inactive: [1] | [2]

CCCCO
not listed: [1] | [2] | [16] | [17]
inactive: all other assays above
